# Test results from PubChem BioAssay.
# Where “and” joins values, the source holds several entries; their conditions need not be identical. Equal values may be shown once. Calls of active or inactive are those of the source. Rule as the data show it, unless noted: active = inhibition above about 80%; inactive = the rest.
# Experiments:
# [1] = liver-stage malaria parasite growth inhibition, primary screen, cell-based, HepG2, luciferase luminescence, HepG2 viability (AID 624349; in the data active = parasite load remaining mostly below about 12%, no sharp cut-off; inactive = mostly above about 10%;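 also: 100% = mean of DMSO negative control wells on the same plate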); details: P. berghei liver stage in HepG2, luciferase luminescence, concentration not given here; parasite load remaining: stronger effect = lower value; viability: measured here: HepG2 viability without parasites
# [2] = system: Aerobactin synthetase IucA (Klebsiella pneumoniae); assay: IucA aerobactin synthetase inhibitors, biochemical, Tocris library, absorbance (AID 1345561; call rule not given here;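 also: 100% = enzyme without compound and 0% = no enzyme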); details: purified IucA enzyme assay, absorbance (OD) read-out; stronger effect = lower value;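 tested at 8 µM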
# [3] = sensitizers of A549 cells to miR-34 induction, primary screen, imaging, A549 dox-inducible miR-34, nuclei and caspase counts (AID 1347080;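 active = compounds whose cell count with miR-34 switched on is under 0.7 times the count with it off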); details: A549 miR-34 inducible, Hoechst nuclei count, 48 h
# [4] = survival rescue of mitochondrial mutant cells in low glucose, primary screen, MELAS cybrids, Rieske KO mouse fibroblasts, CellTiter-Glo (AID 1508586;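 active = mean z-score across replicates of 1.96 or higher in either the MELAS or the Rieske mutant cell line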;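 also: z relative to plate mean and SD of compound and empty wells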)
# [5] = viability rescue of complex I mutant cybrids, primary screen, cell-based, galactose medium, ATP luminescence (AID 1645843;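 active = z-score of at least 1.8 in each of two replicates, scored against plate mean and spread of sample wells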;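 also: positive z means more ATP and so rescue of galactose-driven cybrid death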); details: complex I mutant cybrid cells, 72 h, stronger effect = higher value
# [6] = LFS_MB_P medulloblastoma growth inhibition, cell-based, chromothripsis tumors, cisplatin or BGB combos (AID 1671449); details: LFS_MB_P medulloblastoma cells;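 also: cells exposed for 96 hours; 0% = vehicle DMSO and 100% = killing by high DMSO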
# [7] = HDN33 neuroblastoma growth inhibition, cell-based, chromothripsis tumors, cisplatin or BGB combos (AID 1671450); details: HDN33 neuroblastoma cells, stronger effect = higher value;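 also: cells exposed to compound for four days; 0% = vehicle DMSO and 100% = cell killing by high DMSO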
# [8] = ICB984 medulloblastoma cell growth inhibition, synergistic combos for chromothripsis tumors, cisplatin or BGB combos (AID 1671451; call rule not given here;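 also: cells exposed for 96 hours before readout; 0% = vehicle DMSO and 100% = killing by high DMSO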); details: ICB984 medulloblastoma cells, drug combinations, stronger effect = higher value
# [9] = LFS_MB_1R medulloblastoma cell growth inhibition, synergistic combos for chromothripsis tumors, cisplatin or BGB combos (AID 1671452); details: LFS_MB_1R medulloblastoma cells, stronger effect = higher value;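 also: cells exposed for 96 hours before readout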
# [10] = HTB85 osteosarcoma cell growth inhibition, synergistic combos for chromothripsis tumors, BGB or cisplatin IC20 combos (AID 1671453); details: HTB85 osteosarcoma cells, drug combinations, stronger effect = higher value;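 also: cells exposed for 96 hours before readout; 0% = vehicle DMSO and 100% = high DMSO killing control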
# [11] = CRL2098 osteosarcoma cell growth inhibition, synergistic combos for chromothripsis tumors, BGB or cisplatin IC20 combos (AID 1671454); details: CRL2098 osteosarcoma cells, drug combinations, stronger effect = higher value;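 also: cells exposed for 96 h before readout; 0% = vehicle DMSO and 100% = killing by high DMSO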
# [12] = HD-MB03 medulloblastoma cell growth inhibition, synergistic combos for chromothripsis tumors, BGB or cisplatin IC20 combos (AID 1671455; in the data active = inhibition above about 83%;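 also: 0% = vehicle DMSO and 100% = high DMSO as cytotoxic control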); details: HD-MB03 medulloblastoma cells, stronger effect = higher value
# [13] = UWB1.289 ovarian carcinoma cell growth inhibition, synergistic combos for chromothripsis tumors, BGB or cisplatin combos (AID 1671456); details: UWB1.289 ovarian carcinoma cells, stronger effect = higher value;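 also: cells exposed to compound for four days; 0% = vehicle DMSO and 100% = killing by high DMSO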
# [14] = LFS_MB_2R medulloblastoma cell growth inhibition, synergistic combos for chromothripsis tumors, cisplatin combos (AID 1671457); details: LFS_MB_2R medulloblastoma cells, stronger effect = higher value;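 also: cells exposed to compound for four days before readout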
# [15] = MDA-MB-436 breast carcinoma cell growth inhibition, synergistic combos for chromothripsis tumors, BGB or cisplatin combos (AID 1671458; call rule not given here;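 also: cells exposed for 96 hours; 0% = vehicle DMSO and 100% = killing by high DMSO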); details: MDA-MB-436 breast carcinoma growth inhibition, drug combinations, stronger effect = higher value
# [16] = UWB1.289_BRCA1 ovarian cancer growth, cell-based, BGB or cisplatin combinations (AID 1671459); details: UWB1.289 BRCA1 ovarian carcinoma, drug combinations, stronger effect = higher value
# [17] = human astrocyte viability loss, single and combined drugs, cytotoxicity control for chromothriptic childhood tumor combination screen, cell-based, BGB or cisplatin IC20 combos (AID 1671460); details: Human astrocytes, drug combinations, stronger effect = higher value;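 also: cells exposed to compounds for 96 hours before viability readout; 0% = vehicle and 100% = killing control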
# [18] = growth inhibition of BT084 medulloblastoma cells, cell-based, ICGC_MB145, cisplatin and BGB IC40 combos (AID 1671461); details: drug combinations, stronger effect = higher value;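 also: cells exposed to drugs for 96 hours; 0% = vehicle DMSO and 100% = high DMSO full killing control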
# [19] = growth inhibition of RCMB18 medulloblastoma cells, cell-based, cisplatin and BGB IC40 combos (AID 1671462); details: stronger effect = higher value;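 also: cells exposed to compound for four days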
# [20] = growth inhibition of CRL1545 osteosarcoma cells, cell-based, cisplatin and BGB IC20 combos (AID 1671464); details: stronger effect = higher value;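 also: cells exposed to compound for 96 hours before readout; 0% = vehicle DMSO and 100% = high DMSO killing control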
# [21] = stronger effect = lower value, cell number ratio, induced over uninduced
# [22] = measured here: relative caspase fold change +Dox/-Dox
# [23] = measured here: total cells with miR-34 induction, stronger effect = lower value
# [24] = measured here: total cells without miR-34 induction
# [25] = MELAS cybrid survival, CellTiter-Glo 48 h, stronger effect = higher value
# [26] = Rieske KO mouse fibroblast survival, CellTiter-Glo 72 h
# [27] = measured here: combination with BGB IC40, at 0.05 µM
# [28] = measured here: with BGB IC20 combination, at 0.5 µM
# [29] = measured here: with cisplatin IC20 combination, at 0.5 µM
# [30] = measured here: combination with cisplatin, at 0.5 µM
# [31] = measured here: combination with cisplatin, at 5 µM
structure (smiles),measurement,setting,value
O=C(NC(NC(=S)Nc1ccc(F)c([N+](=O)[O-])c1)C(Cl)(Cl)Cl)C(c1ccccc1)c1ccccc1 (stereo unspecified),parasite load remaining,[1],37.9% (inactive)
same,viability,[1],150%
same,remaining activity,[2],80.1% (inactive)
same,fold change,[3]; [21],0.886 (inactive) and 0.916 (inactive)
same,fold change,[3]; [22],0.378 and 1.21
same,cell count,[3]; [23],1760 and 1260
same,cell count,[3]; [24],1990 and 1380
same,z-score,[4]; [25],-0.482 (inactive)
same,z-score,[4]; [26],-0.549
same,z-score,[5],-0.7 (inactive)
same,inhibition,"[6]; at 0.5 µM, stronger effect = higher value",-14.4% (inactive) and -15.8% (inactive)
same,inhibition,"[6]; measured here: combination with BGB IC20, at 0.005 µM",-15.1% and -22%
same,inhibition,"[6]; measured here: combination with BGB IC40, at 0.005 µM",-12.9% and -23.4%
same,inhibition,[6]; [27],-2.89% and -34.1%
same,inhibition,"[6]; measured here: combination with cisplatin, at 0.5 µM, stronger effect = higher value",-21.5% and -41.9%
same,inhibition,"[6]; measured here: combination with cisplatin, at 5 µM, stronger effect = higher value",-21.2% and -42.7%
same,inhibition,"[7]; BGB combo, at 5 µM",-9.61% and -16%
same,inhibition,[7]; at 0.5 µM,-0.93% (inactive) and -12% (inactive)
same,inhibition,"[7]; cisplatin combo, at 5 µM",-12.1% and -4.83%
same,inhibition,[7]; [28],-8.76% and -21.5%
same,inhibition,[7]; [29],2.56% and -5.96%
same,inhibition,"[7]; single agent, at 5 µM",4.16% and -9.08%
same,inhibition,"[8]; BGB IC20 combo, at 0.005 µM",7.62% and 15.2%
same,inhibition,"[8]; BGB IC40 combo, at 0.005 µM",-20.7% and 11.9%
same,inhibition,"[8]; BGB IC40 combo, at 0.05 µM",35.5% and -11.2%
same,inhibition,[8]; at 0.5 µM,-22.3% (inactive) and -17.8% (inactive)
same,inhibition,"[8]; cisplatin combo, at 0.05 µM",33.7% and -15.2%
same,inhibition,"[8]; cisplatin combo, at 0.5 µM",-13.4% and -3.51%
same,inhibition,"[8]; cisplatin combo, at 5 µM",-12.5% and -33.8%
same,inhibition,"[8]; measured here: 5 uM single agent, at 5 µM",-8.95% and -2.73%
same,inhibition,[9]; at 0.5 µM,4.09% (inactive) and -12.4% (inactive)
same,inhibition,[9]; [27],-23.4% and -14.6%
same,inhibition,[9]; [30],-13.7% and -10.4%
same,inhibition,[9]; [31],30.6% and -30.6%
same,inhibition,[10]; at 0.5 µM,8.95% (inactive) and 0.41% (inactive)
same,inhibition,"[10]; measured here: with BGB IC20, at 0.5 µM",16.1% and 0.127%
same,inhibition,"[10]; measured here: with BGB IC20, at 5 µM",2.8% and -10.9%
same,inhibition,"[10]; measured here: with cisplatin IC20, at 0.5 µM",1.41% and -9.26%
same,inhibition,"[10]; measured here: with cisplatin IC20, at 5 µM",2.01% and -34.1%
same,inhibition,"[10]; single agent, at 5 µM",-3.27% and 7.66%
same,inhibition,[11]; at 0.5 µM,-40.5% (inactive) and -32.4% (inactive)
same,inhibition,"[11]; measured here: combination with BGB at IC20, at 0.5 µM",-40.4% and -25.9%
same,inhibition,"[11]; measured here: combination with cisplatin at IC20, at 0.5 µM",-32.4% and -44.5%
same,inhibition,[12]; at 0.5 µM,-6.28% (inactive) and -0.79% (inactive)
same,inhibition,"[12]; measured here: combo with BGB at IC20, at 0.5 µM",-4.65% and -5.29%
same,inhibition,"[12]; measured here: combo with cisplatin at IC20, at 0.5 µM",-1.73% and -0.093%
same,inhibition,[13]; at 0.5 µM,1.14% (inactive) and 7.56% (inactive)
same,inhibition,"[13]; measured here: inhibition with BGB combination, at 0.05 µM",-13.3% and -2.68%
same,inhibition,"[13]; measured here: inhibition with cisplatin combination, at 0.05 µM",-5.95% and 6.61%
same,inhibition,[14]; at 0.5 µM,-3.23% (inactive) and -7.87% (inactive)
same,inhibition,[14]; [30],-13.3% and -8.76%
same,inhibition,[14]; [31],-66.9% and -2.51%
same,inhibition,[15]; at 0.5 µM,-16.1% (inactive) and -3% (inactive)
same,inhibition,"[15]; measured here: BGB combination, at 0.5 µM",-8.94% and -6.88%
same,inhibition,"[15]; measured here: BGB combination, at 5 µM",-14.6% and -14.8%
same,inhibition,"[15]; measured here: cisplatin combination, at 0.5 µM",-23.9% and -0.178%
same,inhibition,"[15]; measured here: cisplatin combination, at 5 µM",-32.1% and -10.9%
same,inhibition,"[16]; BGB combination, concentration series, at 5 µM",0.384% and 38.2%
same,inhibition,[16]; at 0.5 µM,2.79% (inactive) and 5.22% (inactive)
same,inhibition,"[16]; cisplatin combination, concentration series, at 5 µM",64.5% and 45%
same,inhibition,[17]; at 0.5 µM,6.11% (inactive) and 4.43% (inactive)
same,inhibition,"[17]; measured here: combo with BGB IC20, at 0.5 µM",7.77% and 5.34%
same,inhibition,"[17]; measured here: combo with cisplatin IC20, at 0.5 µM",14.5% and -0.76%
same,inhibition,[18]; at 0.5 µM,-8.03% (inactive) and 6.1% (inactive)
same,inhibition,"[18]; cisplatin combination, at 0.5 µM",5.04% and -12.2%
same,inhibition,"[18]; cisplatin combination, at 5 µM",12.2% and 15.1%
same,inhibition,"[18]; measured here: BGB IC40 combination 0.05 uM, at 0.05 µM",8.16% and -30.4%
same,inhibition,"[18]; single agent, at 5 µM",13.4% and 28.8%
same,inhibition,[19]; at 0.5 µM,-8.16% (inactive) and -14.2% (inactive)
same,inhibition,"[19]; cisplatin combo, at 5 µM",-16.1% and 2.1%
same,inhibition,"[19]; measured here: BGB IC40 combination, at 0.05 µM",-2.84% and -11.5%
same,inhibition,[19]; [30],8.34% and 10.3%
same,inhibition,"[19]; single agent, at 5 µM",-30.9% and -16.7%
same,inhibition,[20]; at 0.5 µM,6.4% (inactive) and -19.7% (inactive)
same,inhibition,[20]; [28],25.3% and -10.2%
same,inhibition,[20]; [29],-5.35% and -26.5%
same,inhibition,"[20]; single agent, at 0.05 µM",5.52% and 12.5%
same,inhibition,"[20]; single agent, at 5 µM",4.21% and -26.5%
NC(=O)c1sc(-c2ccsc2)cc1N,remaining activity,[2],88.4% (inactive)
same,fold change,[3]; [21],0.841 (inactive) and 0.869 (inactive)
same,fold change,[3]; [22],0.888 and 1.88
same,cell count,[3]; [23],8280 and 7870
same,cell count,[3]; [24],9850 and 9060
same,z-score,[4]; [25],-0.221 (inactive)
same,z-score,[4]; [26],-0.163
same,z-score,[5],0.36 (inactive)
